G9a inh: qHTS Assay for Inhibitors of Histone Lysine Methyltransferase G9a. G9a H3K9 monomethylation, AlphaScreen, 2 h. Potency, µM (top dose mostly 102 µM), for inactives: top-dose activity, negative = inhibition, actives largely listed as inhibitors. Histone-lysine N-methyltransferase EHMT2 (Homo sapiens), Q96KQ7. 350,000 tested, 8.8% active; note: potency is the fitted concentration of half-maximal effect; % is set by controls: 0 for no effect and ±100 for the full control effect; nearly all actives have a fitted effect of over 75% in size
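Using a bead-based AlphaScreen, monomethylated H3K9 product from 2 h room-temperature reactions (G9a 20 nM, peptide 500 nM, SAM 20 uM) was detected with 0.5 ug/mL rabbit anti-H3K9me1 antibody.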
HP1b binding inh: HTS for Inhibitors of HP1-beta Chromodomain Interactions with Methylated Histone Tails; Chromobox protein homolog 1 (Homo sapiens), P83916; AlphaScreen HP1-beta / biotin-H3K9me3 peptide binding; Potency, µM (doses to about 114 µM), for the others: top-dose activity change, negative = inhibition, actives largely listed as inhibitors; 390,000 tested, 0.56% active; AID 540317, 2011; note: potency is the fitted concentration of half-maximal effect; nearly all actives have a fitted effect of over 70% in size
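AlphaScreen: HP1-beta (50 nM) preformed 30 min with biotin-H3(1-18)K9me3 peptide (50 nM) in PBS pH 7.4, 0.01% Tween-20. Compound added for 30 min at RT, then streptavidin donor/nickel chelate acceptor beads (10 ug/mL) for 30 min.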
JMJD2A Tudor inh: qHTS Assay for Inhibitors of JMJD2A-Tudor Domain; Lysine-specific demethylase 4A (Homo sapiens), O75164; AlphaScreen JMJD2A-Tudor / H3K4me3 peptide binding; Potency, µM (titrated, usually from 114 µM), for the others: at the top dose activity change, negative = inhibition, usual class: inhibitors; 390,000 tested, 4.4% active; note: potency is the fitted concentration of half-maximal effect; % is set by controls: 0 for no effect and ±100 for the full control effect; nearly all actives have a fitted effect of over 50% in size
PI5P4Ka inh: qHTS for Inhibitors of phosphatidylinositol 5-phosphate 4-kinase (PI5P4K) | Phosphatidylinositol 5-phosphate 4-kinase type-2 alpha (Homo sapiens), P48426 | PI5P4Kalpha enzyme, ADP-Glo luminescence, 60 min; stronger effect = lower value | max response, % | 330,000 tested, 1.2% active; active = max response of -50% or lower; inconclusive = between -30% and -50%; inactive = -30% or higher; note: value at the top dose of about 77 µM; % is set by controls: 0 for no effect and ±100 for the full control effect
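PI5P4Kalpha ADP-Glo assay; 5 microM ATP final; 60 min RT reaction; HEPES pH 7.4/EGTA/CHAPS, 5% DMSO; controls lacking substrate or enzyme; luminescent end-point.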
PLK1 PBD block: qHTS for Inhibitors of PLK1-PDB (polo-like kinase 1 - polo-box domain): Primary Screen; 360,000 tested, 2.8% active; Serine/threonine-protein kinase PLK1 (Homo sapiens), P53350; Potency, µM, without a hit: max response, negative = inhibition, actives largely listed as inhibitors; AID 720504, 2013; Plk1 PBD binding of FITC phosphopeptide, fluorescence polarization; note: potency is the fitted concentration of half-maximal effect; series mostly up to about 57 µM; % is set by controls: 0 for no effect and ±100 for the full control effect; nearly all actives have a fitted effect of over 65% in size
BAZ2B block: qHTS Assay for Inhibitors of BAZ2B; AlphaScreen BAZ2B-H3K14Ac peptide displacement; 360,000 tested, 4.4% active; Bromodomain adjacent to zinc finger domain protein 2B (Homo sapiens), Q9UIF8; AID 504333, 2011; Potency, µM (top dose mostly 114 µM), for inactives: at the highest dose activity change, negative = inhibition, usual class: inhibitors; note: potency is the fitted concentration of half-maximal effect; % is set by controls: 0 for no effect and ±100 for the full control effect; nearly all actives have a fitted effect of over 60% in size
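Protein-peptide AlphaScreen: BAZ2B 50 nM, b-H3K14Ac 50 nM, 1x PBS pH 7.4 + 0.01% Tween-20. Preincubation 30 min RT; cpd 30 min RT (top 110 uM); beads 20 min RT, light-protected.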
An asterisk follows results filed as active; ? = inconclusive; . = no result shown; [ ] = another dose, or the depositor's remark. Rows were chosen to be rich in hits. Some 12% of all compounds tested hit in one or more screens of this group. Unless noted, calls come from the whole dose curve; as a rule, active = well fitted curve in the direction sought with a large enough effect; inconclusive = small, poorly fitted or top-dose-only effect, or another doubt; inactive = no such curve, though single readings can be large; an effect the other way counts as inactive or inconclusive.

SMILES	G9a inh	HP1b binding inh	JMJD2A Tudor inh	PI5P4Ka inh	PLK1 PBD block	BAZ2B block
Cc1cccc(C)c1NC(=S)/N=C/N(C)C	-12%[59 µM]	-22%	14µM*	-15	?	-7%
O=C(Nc1cc([N+](=O)[O-])ccc1O)c1cccc([N+](=O)[O-])c1	-64%	44%	-20%	-4	-4%	-36%
Cc1nc(-c2ccc(S(=O)(=O)NCc3ccc(F)cc3)cc2)co1	-4%[59 µM]	13%[57 µM]	-14%	.	.	-1%
COc1cc(/C=C2\CCCc3c2nc2ccccc2c3C(=O)O)cc(Br)c1O	40µM*	16%	-10%	-18	-6%	?
CC(C)(C)C1CCC(OCC(O)CN2CCN(c3ccccn3)CC2)CC1 (centres undefined)	32µM*	24%	?	6	-23%	?
CCOc1ccc(Nc2ncnc3c2c(-c2ccccc2)cn3-c2cccc(C)c2)cc1	-16%[59 µM]	14%	-29%	.	.	?
O=C(OCC#CCSc1nnc(-c2cccc3ccccc23)o1)C1CCCC1	.	.	150%	.	.	.
COc1ccccc1C(=O)NC(=S)NNC(=O)c1sc2ccccc2c1Cl	?	-24%	-19%	-52*	-26%	-4%
CC(C)(C)C1CCC(OCC(O)CN2CCN(Cc3ccccc3)CC2)CC1 (centres undefined)	10%[59 µM]	15%	-19%	6	0%	?
COc1cccc(C2C(C#N)=C(NC(=O)NCc3ccccc3)Oc3ccc4ccccc4c32)c1 (centres undefined)	.	.	-10%	.	.	.
CCCCc1cn([C@@H](CCCCN)C(=O)N2CCNCC2)nn1	-1%[12.7 µM]	35%	56µM*	3	21µM*	?
O=C(c1ccccc1O)N1CCOCC1	-1%[59 µM]	33%	2%	2	0%	-2%
COc1cccc(C2/C(=C(/O)c3ccccc3)C(=O)C(=O)N2Cc2ccco2)c1 (centres undefined)	56µM*	3%	-19%	2	-7%	-22%
COc1cccc(NC(=O)CN(C)C(=O)c2cccc(S(=O)(=O)Nc3ccccc3OC)c2)c1	?	15%	-5%	-5	7%	9%
COc1ccc(N2CCN(C(=O)COC(=O)CCc3ccccc3OC)CC2)cc1	11µM*	-9%	-24%	1	2%	-32%
Oc1ccc(C[C@H]2CNC(=S)N2CC2CCCN2C[C@H](Cc2ccccc2)N2C[C@H](Cc3ccc(O)cc3)N(CC3CCCCCC3)C2=S)cc1 (some centres undefined)	.	11%	?	-29	-2%	.
CCc1ccccc1N(C)C(=O)c1sc2nc3n(c(=O)c2c1C)CCCCC3	?	40%	-13%	.	.	-26%
c1ccc(Cn2c(CN3CCCC3)nc3ccccc32)cc1	-2%	35%	-33%	-5	-2%	-27%[57.1 µM]
CC(=O)OCON[N+]([O-])=NC(C)C	.	7%	?	.	.	.
Cc1nc2ccccc2cc1C(=O)NCc1ccc(F)cc1	20%[0.0925 µM]	39%	0%	7	0%	-1%
Cc1cc(C)c(NC(=O)CCCN2C(=O)COc3ccc(C)cc32)c(C)c1	4%[59 µM]	16%	0%	.	.	2%
COc1cc2[nH]c(=O)n(Cc3ccc(C(=O)NCCCN4CCN(C)CC4)cc3)c(=O)c2cc1OC	-13%	-3%	-25%	.	-7%	1%
CCOC(=O)CN1C(=O)C(O)=C(C(C)=O)C1c1ccccc1 (centres undefined)	-37%[2.33 µM]	7%	?	1	-2%	79µM*
Oc1ccc(/C=N/Nc2ccc(C(F)(F)F)cn2)c(O)c1	15%	.	.	.	.	28µM*
COc1ccc(C2CC(=O)c3cc(-c4nc(-c5ccc(Cl)cc5)cs4)c(=O)[nH]c3C2)cc1OC (centres undefined)	-38%[59 µM]	36%	3%	.	.	?
SMILES	G9a inh	HP1b binding inh	JMJD2A Tudor inh	PI5P4Ka inh	PLK1 PBD block	BAZ2B block
O=C(NC1CCCC1)c1ncn[nH]1	20%[59 µM]	45%	32µM*	1	-5%	45µM*
CC(C)c1ccc(/C=C/C(=O)Nc2nn[nH]n2)cc1	?	.	.	.	.	-16%
CCCCn1c(=O)nc2n(-c3ccc(C)cc3)c3ccccc3cc-2c1=O	18%	.	-5%	1	-1%	5%
COc1ccccc1-n1c(-c2cn(C)nc2C)n[nH]c1=S	7.1µM*	15%	22µM*	-12	-4%	-1%
CN(CCC#N)CC(=O)Nc1ccc(S(N)(=O)=O)cc1	-20%	36%	-3%[11.4 µM]	13	-19%	-8%
COc1cc(OC)cc(-c2nc3ccccc3c(=O)n2OC(=O)c2ccccc2C)c1	2%	22%	-11%	0	-17%	-38%
COc1cccc(Nc2nc(-c3sc(N)nc3C)cs2)c1	?	?	?	.	?	40µM*
CC(=O)c1ccc(NC(=O)C(C)Sc2nnc3ccccn23)cc1 (centres undefined)	-21%[59 µM]	45%	-14%	1	-5%	9%
CC1CCCN(Cc2ccc(OCc3ccccc3)cc2)C1 (centres undefined)	.	30%	-22%	1	-14%	12%
CC(C)(C)c1ccc(OCC(=O)N2CCN(c3ncccn3)CC2)cc1	10%	15%	-15%	-2	-12%	-3%
c1ccc(N=Nc2ccc3cccccc2-3)cc1	.	4µM*	4µM*	34	-6%	.
CNC(=S)NCCc1ccccc1	8%	33%	3%	2	-3%	0%
CCOC(=O)c1c(C)oc2c1c(C=NCCO)c(O)c1ccccc12	50µM*	-2%	?	15	-21%	-39%
CCOC(=O)c1c(C)oc2c1c(C(c1cccnc1)N1CCCCC1)c(O)c1ccccc12 (centres undefined)	?	-6%	?	1	12µM*	?
CC(C)(CNC(=S)NCCc1ccccc1)CNC(=S)NCCc1ccccc1	10µM*	-19%	?	-1	-28%	?

Assay outcomes: PubChem, National Center for Advancing Translational Sciences (NCATS)
